Reference: PubChem BioAssay AID2284183 (EPA ToxCast)
Active and inactive are the calls of the source. Rule for the calls: active = hit-call score of the fitted dose curve at least 0.9, where 1 is the maximum; inactive = score below 0.9.

Biological target: human Tachykinin Receptor NK2 Agonism, TACR2 (gene 6865) (UniProt P21452)
Test: ERF_TW_GPCR_hTACR2: Eurofins (ERF) G Protein-Coupled Receptor (GPCR) Radioligand Binding LeadHunter Assay for human Tachykinin Receptor NK2 Agonism
Procedure: ERF_TW_GPCR_hTACR2 is a biochemical, single-readout assay that uses extracted gene-proteins in a cell-free assay. Measurements were taken 1.5 hour after chemical dosing in a 96-well plate. See NK2 Human Tachykinin GPCR Binding (Antagonist Radioligand) Assay, Panlabs.ERF_TW_GPCR_hTACR2 is an assay component calculated from the ERF_TW_GPCR_hTACR2 assay. It is designed to measure radioligand binding using a type of binding reporter as detected by scintillation counting with radiometry technology.Data from the assay component ERF_TW_GPCR_hTACR2 was analyzed at the assay endpoint, ERF_TW_GPCR_hTACR2, in the positive analysis fitting direction relative to DMSO as the negative control and baseline of activity. Using a type of binding reporter, loss-of-signal activity can be used to understand changes in radioligand binding as they relate to gene TACR2. To generalize the intended target to other relatable targets, this assay endpoint is annotated to the gpcr intended target family, where the subfamily is tachykinin.
Human recombinant neurokinin NK2 receptor expressed in CHO-hNK2 cells are used to prepare membranes in modified HEPES buffer pH 7.4. A 5 ug aliquot of membrane is incubated with 0.02 nM [125I]-Neurokinin A for 120 minutes at 25C. […] Membranes are filtered and washed, the filters are then counted to determine [125I]-Neurokinin A specifically bound. […]

human Tachykinin Receptor NK2 Agonism, TACR2 (gene 6865), sequence (P21452 whole entry, looked up): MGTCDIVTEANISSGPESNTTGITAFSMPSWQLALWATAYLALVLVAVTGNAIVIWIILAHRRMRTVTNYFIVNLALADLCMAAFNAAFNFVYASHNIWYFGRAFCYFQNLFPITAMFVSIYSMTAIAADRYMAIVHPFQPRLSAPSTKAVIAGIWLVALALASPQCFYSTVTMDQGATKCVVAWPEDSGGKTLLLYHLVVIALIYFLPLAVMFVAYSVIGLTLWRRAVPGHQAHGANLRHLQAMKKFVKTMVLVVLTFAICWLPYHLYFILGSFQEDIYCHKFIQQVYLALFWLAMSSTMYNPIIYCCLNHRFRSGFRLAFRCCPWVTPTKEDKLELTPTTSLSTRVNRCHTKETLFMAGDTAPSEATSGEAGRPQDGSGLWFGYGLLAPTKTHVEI

Structure (SMILES)	AC50
O=C(/C=C/c1ccc(O)cc1)CC(=O)/C=C/c1ccc(O)cc1	1.08 µM (active)
